# From the supplement of paper PMC10849652
# The full data set covers some 7,900 targets. This sample favours those with a hit. About 0.6% of all pairs of compound and target were hits. Values without a mark were called inactive.
# Columns and labels:
# Assay in all cases: log2 fold change, soluble protein after heating vs DMSO (PISA); higher = thermal stabilisation; K562 cells, 10 uM, 30 min; active = over 0.2 and 3.5 SD of the protein, either way, in both replicates (recomputed)
# [1] = compound: CC1=C(C=C(C=C1)NC(=O)C2=CC(=CC=C2)N(C)C)NC(=O)C3=CC=C(C=C3)O
# How it was run: (§1)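 K562 cells at 2×10^6 cells/mL were treated for 30 min with 10 μM compound, and aliquots were heated for 3 min over 48°C-58°C before pooling. Extraction used PBS with 0.5% NP-40 at 4°C, and soluble protein was the supernatant after 21,000xg for 90 min, measured by TMTpro 16plex LC-MS/MS with channel sums equalised. Thermal stability values, relative to control samples and from duplicates, are log2 fold changes.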
# [2] = compound: CC1=CC=C(C=C1)SC2=C3C=C(SC3=CN=C2)C(=O)N
# How it was run: as §1
# [3] = compound: CC1=NC(=CC=C1)C2=C(N=C(N2)C(C)(C)C)C3=CC4=NC=CN=C4C=C3
# How it was run: as §1
# vemurafenib = compound: CCCS(=O)(=O)Nc1ccc(F)c(C(=O)c2c[nH]c3ncc(-c4ccc(Cl)cc4)cc23)c1F [vemurafenib]
# How it was run: as §1
# [4] = compound: CCCS(=O)(=O)Nc1ccc(F)c(C(=O)c2c[nH]c3ncc(Cl)cc23)c1F
# How it was run: as §1
# barasertib = compound: CCN(CCCOc1ccc2c(Nc3cc(CC(=O)Nc4cccc(F)c4)[nH]n3)ncnc2c1)CCOP(=O)(O)O [barasertib]
# How it was run: as §1
# volasertib = compound: CC[C@@H]1C(=O)N(C)c2cnc(Nc3ccc(C(=O)N[C@H]4CC[C@H](N5CCN(CC6CC6)CC5)CC4)cc3OC)nc2N1C(C)C [volasertib]
# How it was run: as §1
# [5] = compound: CN(C)CC(=O)Nc1ccc2[nH]c(=O)c3ccccc3c2c1
# How it was run: as §1
# rosiglitazone = compound: CN(CCOC1=CC=C(C=C1)C[C@H]2C(=O)NC(=O)S2)C3=CC=CC=N3 (racemic) [rosiglitazone]
# How it was run: as §1
# [6] = compound: CCCc1cc(C)[nH]c(=O)c1CNC(=O)c1cc(-c2ccnc(N3CCN(C)CC3)c2)cc2c1cnn2C(C)C
# How it was run: as §1
# givinostat = compound: CCN(CC)Cc1ccc2cc(COC(=O)Nc3ccc(C(=O)NO)cc3)ccc2c1 [givinostat]
# How it was run: as §1
# [7] = compound: CC[C@@H]1C(=O)N(C)c2cnc(Nc3ccc(C(=O)NC4CCN(C)CC4)cc3OC)nc2N1C1CCCC1
# How it was run: as §1
# [8] = compound: CC[C@H](C)N1C=C(C2=C(C=C(C=C21)C3=CN=C(C=C3)N4CCNCC4)C(=O)NCC5=C(C=C(NC5=O)C)C)C
# How it was run: as §1
# [9] = compound: CCn1c(C(=O)N(C2CC2)C2CC2)cc2c3c(ncn3C)c(Nc3cc(C)n(C)n3)nc21
# How it was run: as §1
# [10] = compound: CCn1cc(-c2ccnc3[nH]c(-c4cccc(CN(C)C)c4)cc23)c(-c2ccc(NC(=O)N(C)C)cc2)n1
# How it was run: as §1
# [11] = compound: CN1C2=C(C3=C1C(=O)N(N=C3)CC4=CC(=CC=C4)N)SC(=C2)S(=O)C
# How it was run: as §1
# [12] = compound: CN1CCC(CNc2ccc3ncc(-c4cccc(OC(F)(F)F)c4)n3n2)CC1
# How it was run: as §1
# [13] = compound: CC1=C(C=C(C=C1)NC(=O)C2=CC(=CC=C2)C(C)(C)C#N)NC3=CC4=C(C=C3)N=CN(C4=O)C
# How it was run: as §1
# Nexturastat A = compound: CCCCN(Cc1ccc(C(=O)NO)cc1)C(=O)Nc1ccccc1 [Nexturastat A]
# How it was run: as §1
# epoxomicin = compound: CC[C@H](C)[C@@H](C(=O)N[C@@H]([C@@H](C)O)C(=O)N[C@@H](CC(C)C)C(=O)[C@]1(CO1)C)NC(=O)[C@H]([C@@H](C)CC)N(C)C(=O)C [epoxomicin]
# How it was run: as §1
# UniProt Q6EEV4, sequence (Q6EEV4 whole entry, looked up): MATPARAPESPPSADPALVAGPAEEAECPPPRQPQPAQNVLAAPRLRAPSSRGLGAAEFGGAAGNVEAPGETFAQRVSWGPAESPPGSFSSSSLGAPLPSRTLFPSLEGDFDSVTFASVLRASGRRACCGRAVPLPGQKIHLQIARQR
# UniProt P28065, sequence (P28065 whole entry, looked up): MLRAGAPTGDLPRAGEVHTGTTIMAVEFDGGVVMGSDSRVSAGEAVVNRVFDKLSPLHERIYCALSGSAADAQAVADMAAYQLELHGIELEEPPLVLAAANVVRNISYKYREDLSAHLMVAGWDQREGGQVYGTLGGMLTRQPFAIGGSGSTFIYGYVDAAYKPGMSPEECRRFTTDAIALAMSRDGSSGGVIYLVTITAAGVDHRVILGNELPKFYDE
# UniProt Q9P1Y6, sequence (Q9P1Y6 whole entry, looked up): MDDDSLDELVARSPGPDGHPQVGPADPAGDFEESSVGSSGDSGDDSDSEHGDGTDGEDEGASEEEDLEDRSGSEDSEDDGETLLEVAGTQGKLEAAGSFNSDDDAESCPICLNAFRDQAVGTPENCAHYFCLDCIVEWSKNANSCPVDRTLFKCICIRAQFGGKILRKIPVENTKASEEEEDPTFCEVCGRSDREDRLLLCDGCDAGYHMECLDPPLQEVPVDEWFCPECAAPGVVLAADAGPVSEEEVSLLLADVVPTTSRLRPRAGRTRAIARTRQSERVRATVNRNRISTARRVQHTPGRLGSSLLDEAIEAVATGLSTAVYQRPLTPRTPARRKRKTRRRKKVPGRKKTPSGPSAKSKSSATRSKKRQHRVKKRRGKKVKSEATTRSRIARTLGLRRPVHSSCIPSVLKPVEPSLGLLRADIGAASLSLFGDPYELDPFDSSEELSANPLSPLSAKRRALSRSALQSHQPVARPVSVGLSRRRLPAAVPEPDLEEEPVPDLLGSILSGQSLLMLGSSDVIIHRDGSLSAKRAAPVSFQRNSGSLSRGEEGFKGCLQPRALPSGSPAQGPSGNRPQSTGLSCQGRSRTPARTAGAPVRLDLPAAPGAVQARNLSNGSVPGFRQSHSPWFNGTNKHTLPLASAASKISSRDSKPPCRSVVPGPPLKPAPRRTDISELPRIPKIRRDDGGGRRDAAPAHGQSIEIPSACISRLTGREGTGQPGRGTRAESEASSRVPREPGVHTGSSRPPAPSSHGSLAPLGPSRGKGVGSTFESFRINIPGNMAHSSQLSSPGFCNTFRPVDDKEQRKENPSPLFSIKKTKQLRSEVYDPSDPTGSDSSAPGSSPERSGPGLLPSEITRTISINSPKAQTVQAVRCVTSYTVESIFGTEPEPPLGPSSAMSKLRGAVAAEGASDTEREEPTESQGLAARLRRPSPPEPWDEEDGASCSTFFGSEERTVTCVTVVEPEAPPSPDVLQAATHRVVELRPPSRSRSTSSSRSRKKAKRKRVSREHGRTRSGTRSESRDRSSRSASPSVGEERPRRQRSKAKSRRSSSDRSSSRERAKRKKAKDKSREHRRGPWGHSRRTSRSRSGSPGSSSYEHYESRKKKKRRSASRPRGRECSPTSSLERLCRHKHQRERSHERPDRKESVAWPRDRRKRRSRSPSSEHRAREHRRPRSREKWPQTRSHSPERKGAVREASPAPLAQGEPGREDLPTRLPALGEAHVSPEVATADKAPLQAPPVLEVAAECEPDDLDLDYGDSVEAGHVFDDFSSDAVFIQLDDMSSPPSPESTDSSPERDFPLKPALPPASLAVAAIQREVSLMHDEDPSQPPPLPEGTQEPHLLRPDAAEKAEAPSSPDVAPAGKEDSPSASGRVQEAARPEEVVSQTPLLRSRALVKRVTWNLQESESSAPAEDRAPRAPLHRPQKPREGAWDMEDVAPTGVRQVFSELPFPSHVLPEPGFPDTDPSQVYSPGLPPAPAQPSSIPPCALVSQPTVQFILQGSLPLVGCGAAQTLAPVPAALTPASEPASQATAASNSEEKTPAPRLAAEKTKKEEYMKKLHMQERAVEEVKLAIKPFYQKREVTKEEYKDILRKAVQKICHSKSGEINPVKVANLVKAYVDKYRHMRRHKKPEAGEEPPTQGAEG
# UniProt Q14442, sequence (Q14442 whole entry, looked up): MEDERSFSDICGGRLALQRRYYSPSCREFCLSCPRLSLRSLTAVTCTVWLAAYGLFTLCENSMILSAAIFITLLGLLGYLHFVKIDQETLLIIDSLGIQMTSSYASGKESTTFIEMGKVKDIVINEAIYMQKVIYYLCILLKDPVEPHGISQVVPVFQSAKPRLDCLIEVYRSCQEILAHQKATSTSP
# UniProt Q9NYI0, sequence (Q9NYI0 whole entry, looked up): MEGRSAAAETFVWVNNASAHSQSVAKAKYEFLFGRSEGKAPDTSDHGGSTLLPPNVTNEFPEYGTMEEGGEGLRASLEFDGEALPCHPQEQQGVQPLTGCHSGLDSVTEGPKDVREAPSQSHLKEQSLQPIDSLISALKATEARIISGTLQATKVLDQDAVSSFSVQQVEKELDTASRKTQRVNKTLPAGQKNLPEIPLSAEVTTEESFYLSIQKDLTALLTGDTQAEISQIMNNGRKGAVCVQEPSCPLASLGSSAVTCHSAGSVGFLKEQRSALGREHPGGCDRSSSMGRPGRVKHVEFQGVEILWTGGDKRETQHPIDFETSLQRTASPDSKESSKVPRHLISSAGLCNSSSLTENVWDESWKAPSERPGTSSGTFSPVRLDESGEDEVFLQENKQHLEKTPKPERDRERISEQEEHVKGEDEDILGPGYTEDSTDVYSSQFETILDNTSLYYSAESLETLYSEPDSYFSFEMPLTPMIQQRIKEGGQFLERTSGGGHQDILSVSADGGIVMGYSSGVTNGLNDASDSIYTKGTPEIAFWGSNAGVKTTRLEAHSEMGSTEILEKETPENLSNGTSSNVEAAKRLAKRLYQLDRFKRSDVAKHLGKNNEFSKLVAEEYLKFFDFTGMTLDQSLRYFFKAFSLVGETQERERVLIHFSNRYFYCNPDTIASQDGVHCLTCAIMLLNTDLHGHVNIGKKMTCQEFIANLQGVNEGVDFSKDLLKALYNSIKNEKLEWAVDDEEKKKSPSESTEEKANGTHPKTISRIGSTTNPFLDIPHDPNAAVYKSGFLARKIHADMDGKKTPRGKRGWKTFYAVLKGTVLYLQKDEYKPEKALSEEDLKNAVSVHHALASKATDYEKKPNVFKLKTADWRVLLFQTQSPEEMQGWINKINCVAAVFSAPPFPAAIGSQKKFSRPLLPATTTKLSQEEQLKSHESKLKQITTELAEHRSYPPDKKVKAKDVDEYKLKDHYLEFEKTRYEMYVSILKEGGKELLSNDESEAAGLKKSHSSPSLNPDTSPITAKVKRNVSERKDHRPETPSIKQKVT
# UniProt Q15126, sequence (Q15126 whole entry, looked up): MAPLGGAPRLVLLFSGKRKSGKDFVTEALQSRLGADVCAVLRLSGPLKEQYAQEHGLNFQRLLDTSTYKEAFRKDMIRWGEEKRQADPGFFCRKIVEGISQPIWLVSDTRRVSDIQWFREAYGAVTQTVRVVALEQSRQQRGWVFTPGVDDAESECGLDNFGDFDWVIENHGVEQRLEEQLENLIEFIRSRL
# UniProt Q15173, sequence (Q15173 whole entry, looked up): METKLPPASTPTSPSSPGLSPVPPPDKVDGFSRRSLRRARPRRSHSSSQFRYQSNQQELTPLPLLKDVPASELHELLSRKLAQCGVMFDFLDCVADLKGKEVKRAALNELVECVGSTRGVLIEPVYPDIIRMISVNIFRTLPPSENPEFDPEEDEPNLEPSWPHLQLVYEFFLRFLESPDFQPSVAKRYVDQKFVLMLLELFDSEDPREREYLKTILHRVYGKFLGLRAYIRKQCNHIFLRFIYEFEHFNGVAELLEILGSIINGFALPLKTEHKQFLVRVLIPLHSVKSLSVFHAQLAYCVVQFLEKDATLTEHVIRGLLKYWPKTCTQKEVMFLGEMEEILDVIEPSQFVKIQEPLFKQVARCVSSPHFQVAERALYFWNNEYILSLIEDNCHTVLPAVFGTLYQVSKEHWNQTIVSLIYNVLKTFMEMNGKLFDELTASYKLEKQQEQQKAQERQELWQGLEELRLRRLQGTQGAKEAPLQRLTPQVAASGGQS
# UniProt P60484, sequence (P60484 whole entry, looked up): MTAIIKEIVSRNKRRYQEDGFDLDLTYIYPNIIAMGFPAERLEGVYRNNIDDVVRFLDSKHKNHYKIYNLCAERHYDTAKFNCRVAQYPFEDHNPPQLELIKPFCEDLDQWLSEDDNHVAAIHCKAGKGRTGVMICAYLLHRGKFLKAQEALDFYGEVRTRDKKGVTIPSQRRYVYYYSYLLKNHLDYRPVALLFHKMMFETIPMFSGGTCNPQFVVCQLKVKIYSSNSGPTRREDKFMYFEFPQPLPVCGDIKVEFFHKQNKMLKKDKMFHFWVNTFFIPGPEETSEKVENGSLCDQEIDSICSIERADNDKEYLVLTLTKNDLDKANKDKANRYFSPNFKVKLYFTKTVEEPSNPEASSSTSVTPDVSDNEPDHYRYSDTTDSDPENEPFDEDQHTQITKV
# UniProt O75365, sequence (O75365 whole entry, looked up): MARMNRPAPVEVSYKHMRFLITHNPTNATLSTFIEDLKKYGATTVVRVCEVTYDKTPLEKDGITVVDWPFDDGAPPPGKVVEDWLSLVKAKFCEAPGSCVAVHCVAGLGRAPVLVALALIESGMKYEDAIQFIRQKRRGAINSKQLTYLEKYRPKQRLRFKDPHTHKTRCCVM
Target,log2 fold change [1],log2 fold change [2],log2 fold change [3],log2 fold change (vemurafenib),log2 fold change [4],log2 fold change (barasertib),log2 fold change (volasertib),log2 fold change [5],log2 fold change (rosiglitazone),log2 fold change [6],log2 fold change (givinostat),log2 fold change [7],log2 fold change [8],log2 fold change [9],log2 fold change [10],log2 fold change [11],log2 fold change [12],log2 fold change [13],log2 fold change (Nexturastat A),log2 fold change (epoxomicin)
PSMA3 (UniProt G3V4X5),-0.046,-0.117,0.184,-0.012,0.013,0.103,0.139,0.084,0.122,,,,,,,,,,,
PSMD8 (UniProt K7ERW6),,,-0.283,-0.236,,,,0.027,,,,,,,,,,,,
PPP2R5B (UniProt Q15173),,-0.131,,-0.104,0.104,0.009,-0.173,0.128,0.11,-0.013,0.083,-0.348,0.021,0.025,0.015,-0.05,-0.529 (active),,,
PSMB9 (UniProt P28065),,-0.032,-0.342,-0.08,-0.047,0.12,0.008,-0.043,-0.057,,-0.179,0.114,,-0.046,0.033,,0.051,-0.137,-0.233,0.049
PTP4A3 (UniProt O75365),,,,0.207,,-0.01,,0.205,0.045,,,,,,,,,,,
PSMA3 (UniProt H0YJ03),0.019,0.019,-0.194,-0.145,-0.134,,0.076,-0.04,,,,0.115,,,,0.027,,,,
PSMC1 (UniProt G3V4X1),,-0.384,,,-0.154,,0.141,,,,0.095,,-0.01,-0.135,0.108,,-0.282,,,
PHC3 isoform 7 (UniProt Q8NDX5),,0.088,0.266,,0.096,0,-0.163,,0.066,0.116,0.17,0.076,0.178,-0.113,,,,0.102,-0.43,0.254
PTEN isoform 2 (UniProt P60484),-0.035,0.13,0.064,,-0.016,,0.05,,,,-0.086,0.024,,-0.071,-0.016,,-0.098,,,
PDE4A (UniProt P27815),-0.028,-0.047,0.062,0.006,0.024,0.049,-0.331,0.082,0.078,,0.015,,,0.099,,,,,0.061,-0.124
POLR2E (UniProt P19388),-0.094,0,-0.091,0.031,0.018,-0.03,-0.067,0.034,0.01,0.099,-0.007,0.027,0.018,-0.104,0.015,0.092,0.09,,0.005,0.065
PHRF1 (UniProt Q9P1Y6),-0.052,-0.034,,,-0.058,,0.373,,,0.146,0.034,,,0.035,,,,,,
POLR2M (UniProt Q6EEV4),,-0.062,0.046,0.017,-0.066,-0.055,0.009,0.091,0.097,-0.073,-0.105,0.13,0.002,0.027,,0.105,,0.091,-0.403,0.154
PSMC3 (UniProt E9PLG2),,,-0.217,-0.157,,0.02,,-0.238,0.043,-0.08,,,,,,0.046,,-0.381,0.04,-0.273
PIGH (UniProt Q14442),0.001,0.027,0,0,-0.025,-0.219,-0.008,0.013,0.058,-0.069,-0.011,0.06,,0.022,-0.038,0.115,0.051,,0.141,-0.128
PSD3 (UniProt Q9NYI0),-0.059,-0.01,0.023,-0.019,0.049,,-0.108,0.004,,0.025,,-0.019,0.061,,,,,,,
PMVK (UniProt Q15126),,,,-0.041,,0.014,,0.018,0.067,0.016,-0.068,,0.069,0.028,0.142,0.036,0.057,0.006,0.085,0.003
